Results filed as inconclusive are left out. Calls of active or inactive are those of the source. The calls were made as follows: active = hit-call score of the fitted dose curve at least 0.9, where 1 is the maximum; inconclusive = response in the unintended direction; inactive = score below 0.9.
Read-out: HMG-CoA synthase (HMGCS2), HMGCS2 (gene 3158)
Test: CLD_HMGCS2_6hr: CellzDirect (CLD) Gene Expression Assay for HMG-CoA synthase (HMGCS2) at 6 hours (AID 2283682);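 also: actives raise HMGCS2 transcript above the 0.2% DMSO vehicle baseline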
Method: CLD_6hr is a cell-based, multiplexed-readout assay that uses hepatocyte, a human liver primary cell, with measurements taken at 6 hours after chemical dosing in a 96-well plate.CLD_HMGCS2_6hr is one of 16 assay component(s) measured or calculated from the CLD_6hr assay. It is designed to make measurements of mRNA induction, a form of inducible reporter, as detected with chemiluminescence signals by Quantitative Nuclease Protection Assay (qNPA) technology.Data from the assay component CLD_HMGCS2_6hr was analyzed at the endpoint, CLD_HMGCS2_6hr, in the positive analysis fitting direction relative to DMSO as the negative control and baseline of activity. Using a type of inducible reporter, gain-of-signal activity can be used to understand changes in the reporter gene as they relate to the gene HMGCS2. Furthermore, this assay endpoint can be referred to as a primary readout. To generalize the intended target to other relatable targets, this assay endpoint is annotated to the lyase intended target family, where subfamily is HMG-CoA synthase.
Human hepatocyte cultures were treated daily for two consecutive days with fresh dosing solutions containing appropriate concentrations of the 320 ToxCast chemicals (chemical identities were blinded to CellzDirect and other ToxCast collaborators), vehicle control (0.2% DMSO), and positive control inducers as summarized in Table 1. Due to the large number of treatment groups and chemicals examined, the ToxCast chemicals were divided into two groups (spanning two independent cultures of hepatocytes from separate donor preparations (Hu778: ToxCast plates 1 and 2; Hu776: ToxCast plates 3 and 4). Each preparation of human hepatocyte cultures was treated with respective vehicle control, medium only control, set of six positive controls/reference chemicals for the five hepatic receptor pathways, and a subset of eight of the ToxCast chemicals (indoxacarb, pyrithiobac-sodium, norflurazon, cyhalofop-butyl, methomyl, thiram, acetochlor, and propiconazole). These replicate data, coupled with internal replicates designed within the blinded ToxCast chemical library, provided additional data to evaluate interindividual differences between hepatocyte preparations and their potential impact on chemical profiles.Cell morphology and integrity were evaluated using phase-contrast microscopy as an indicator of hepatocyte cell health (Tyson & Green, 1987). Cultures for each treatment group (i.e., media, vehicle [0.2% DMSO], positive control inducers [multiple concentrations], and the ToxCast chemicals [multiple concentrations]) were observed and cell morphology was assessed relative to vehicle control cultures at each harvest time point (0, 6, 24, or 48 h). […] Images were evaluated at the conclusion of the study to assess changes in cell integrity and account for the effects of chemical exposure on uncharacteristic changes in concentration-dependent gene expression profiles. The results from these determinations of apparent cytotoxicity were annotated (yes/no) alongside the corresponding qNPA data for reference.At the conclusion of each treatment period, hepatocyte cultures (96-well) were washed with 1 volume of HBSS, lysed by addition of 25 ul ArrayPlate lysis buffer (HTG, Tucson, AZ), and 70 ul/well of Denaturation Oil, denatured by incubation at 95C for 10 min, and frozen at approximately -70C until analysis by nuclease protection assay (qNPA) (Roberts et al., 2007). For qNPA analysis, cell lysates were thawed at 50C for approximately 30 min, qNPA probes were added, and samples were incubated at 95C for 10 min to begin the detection process by denaturing the target RNA, dissociating the duplexes and secondary structure hybridization. At the conclusion of the hybridization period, S1 nuclease reagent was added to each sample to digest all nonprotected nucleotides at 50C for 60-90 min. […]

SMILES	AC50	outcome
O=S(=O)(O)C(F)(F)C(F)(F)C(F)(F)C(F)(F)C(F)(F)C(F)(F)C(F)(F)C(F)(F)F	3.97 µM (active)	
Cc1[nH]c(=O)n(C(C)(C)C)c(=O)c1Cl		inactive
CCOCN(C(=O)CCl)c1c(C)cccc1CC		inactive
O=[N+]([O-])/N=C1\NCCN1Cc1ccc(Cl)nc1		inactive
COP(=O)(OC)OC=C(Cl)Cl		inactive
CCS(=O)(=O)c1cccnc1S(=O)(=O)NC(=O)Nc1nc(OC)cc(OC)n1		inactive
O=C(O)COc1ccc(Cl)cc1Cl		inactive
Cc1cc(C)nc(NC(=O)NS(=O)(=O)c2ccccc2C(=O)OC2COC2)n1		inactive
CNC(=O)Oc1cccc(N=CN(C)C)c1		inactive
CCOc1nc(NC)nc(NC(=O)NS(=O)(=O)c2ccccc2C(=O)OC)n1		inactive
Oc1ccc(Cl)cc1Cc1ccccc1		inactive
CNC(=O)Oc1ccccc1OC(C)C		inactive
O=C(Nc1ccccc1)Nc1cnns1		inactive
COC(=O)c1ccccc1CS(=O)(=O)NC(=O)Nc1nc(OC)cc(OC)n1		inactive
CCC(C)Nc1c([N+](=O)[O-])cc(C(C)(C)C)cc1[N+](=O)[O-] (centres undefined)		inactive
OCCOc1ccccc1		inactive
O=C1c2ccccc2C(=O)N1SC(Cl)(Cl)Cl		inactive

SMILES	AC50	outcome
CCc1ccc(C(=O)NN(C(=O)c2cc(C)cc(C)c2)C(C)(C)C)cc1		inactive
N#CN		inactive
[2H]C1([2H])[n+]2ccccc2-c2cccc[n+]2C1([2H])[2H]		inactive
CC(C)(C)C(O)C(Oc1ccc(Cl)cc1)n1cncn1 (centres undefined)		inactive
CNC(=O)CSP(=S)(OC)OC		inactive
CCN(CC)C(=O)SCc1ccc(Cl)cc1		inactive
Clc1ccccc1-c1nnc(-c2ccccc2Cl)nn1		inactive
CC1(c2ccc(Oc3ccccc3)cc2)OC(=O)N(Nc2ccccc2)C1=O (centres undefined)		inactive
O=C(O)CCCOc1ccc(Cl)cc1Cl		inactive
O=C(O)C(F)(F)C(F)(F)C(F)(F)C(F)(F)C(F)(F)C(F)(F)C(F)(F)F		inactive
COC(=O)c1ccccc1S(=O)(=O)NC(=O)Nc1nc(C)nc(OC)n1	0.0117 µM (active)	
COc1cc(OC)nc(NC(=O)NS(=O)(=O)c2cc(NC=O)ccc2C(=O)N(C)C)n1		inactive
CCCN(CCOc1c(Cl)cc(Cl)cc1Cl)C(=O)n1ccnc1		inactive
CNC(=O)/C=C(\C)OP(=O)(OC)OC		inactive
Oc1cc(Cl)ccc1Oc1ccc(Cl)cc1Cl		inactive
CC[C@H](C)[C@H]1O[C@]2(C=C[C@@H]1C)C[C@@H]1C[C@@H](C/C=C(\C)[C@@H](O[C@H]3C[C@H](OC)[C@@H](O[C@H]4C[C@H](OC)[C@@H](O)[C@H](C)O4)[C@H](C)O3)[C@@H](C)/C=C/C=C3\CO[C@@H]4[C@H](O)C(C)=C[C@@H](C(=O)O1)[C@]34O)O2 (tested in a mixture with another compound)		inactive
O=S1OCC2C(CO1)C1(Cl)C(Cl)=C(Cl)C2(Cl)C1(Cl)Cl (centres undefined)		inactive
